Targets with a hit are over-represented here; the source holds about 7,900 in all. About 0.6% of all pairs of compound and target were hits. Unmarked numbers belong to inactive results.
Tests used:
Assay in all cases: log2 fold change, soluble protein after heating vs DMSO (PISA); higher = thermal stabilisation; K562 cells, 10 uM, 30 min; active = over 0.2 and 3.5 SD of the protein, either way, in both replicates (recomputed)
[1] = compound: CC[C@@H]1C(=O)N(C)c2cnc(Nc3ccc(C(=O)NC4CCN(C)CC4)cc3OC)nc2N1C1CCCC1
Procedure, shortened: (§1)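 Quantification of soluble protein used TMTpro 16plex LC-MS/MS, with channel sums equalised. Samples were the supernatant after 21,000xg for 90 min of pooled aliquots from K562 cells (2×10^6 cells/mL) treated with 10 μM compound for 30 min, heated for 3 min over 48°C-58°C, and extracted in PBS with 0.5% NP-40 at 4°C. Values, from duplicates, describe thermal stability against control samples on a log2 fold-change scale.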

volasertib = compound: CC[C@@H]1C(=O)N(C)c2cnc(Nc3ccc(C(=O)N[C@H]4CC[C@H](N5CCN(CC6CC6)CC5)CC4)cc3OC)nc2N1C(C)C [volasertib]
Procedure, shortened: as §1

[2] = compound: CC[C@H](C)N1C=C(C2=C(C=C(C=C21)C3=CN=C(C=C3)N4CCNCC4)C(=O)NCC5=C(C=C(NC5=O)C)C)C
Procedure, shortened: as §1

epoxomicin = compound: CC[C@H](C)[C@@H](C(=O)N[C@@H]([C@@H](C)O)C(=O)N[C@@H](CC(C)C)C(=O)[C@]1(CO1)C)NC(=O)[C@H]([C@@H](C)CC)N(C)C(=O)C [epoxomicin]
Procedure, shortened: as §1

[3] = compound: CCn1c(C(=O)N(C2CC2)C2CC2)cc2c3c(ncn3C)c(Nc3cc(C)n(C)n3)nc21
Procedure, shortened: as §1

[4] = compound: CCn1cc(-c2ccnc3[nH]c(-c4cccc(CN(C)C)c4)cc23)c(-c2ccc(NC(=O)N(C)C)cc2)n1
Procedure, shortened: as §1

[5] = compound: CN(C)CC(=O)Nc1ccc2[nH]c(=O)c3ccccc3c2c1
Procedure, shortened: as §1

rosiglitazone = compound: CN(CCOC1=CC=C(C=C1)C[C@H]2C(=O)NC(=O)S2)C3=CC=CC=N3 (racemic) [rosiglitazone]
Procedure, shortened: as §1

[6] = compound: CN1C2=C(C3=C1C(=O)N(N=C3)CC4=CC(=CC=C4)N)SC(=C2)S(=O)C
Procedure, shortened: as §1

[7] = compound: CN1CCC(CNc2ccc3ncc(-c4cccc(OC(F)(F)F)c4)n3n2)CC1
Procedure, shortened: as §1

saracatinib = compound: CN1CCN(CCOc2cc(OC3CCOCC3)c3c(Nc4c(Cl)ccc5c4OCO5)ncnc3c2)CC1 [saracatinib]
Procedure, shortened: as §1

sotrastaurin = compound: CN1CCN(c2nc(C3=C(c4c[nH]c5ccccc45)C(=O)NC3=O)c3ccccc3n2)CC1 [sotrastaurin]
Procedure, shortened: as §1

alvocidib = compound: CN1CC[C@H](c2c(O)cc(O)c3c(=O)cc(-c4ccccc4Cl)oc23)[C@H](O)C1 [alvocidib]
Procedure, shortened: as §1

Tubastatin A = compound: CN1CCc2c(c3ccccc3n2Cc2ccc(C(=O)NO)cc2)C1 [Tubastatin A]
Procedure, shortened: as §1

[8] = compound: CNC(=O)C1=CC=CC=C1NC2=NC(=NC=C2Cl)NC3=C(C=C(C=C3)N4CCOCC4)OC
Procedure, shortened: as §1

defactinib = compound: CNC(=O)c1ccc(Nc2ncc(C(F)(F)F)c(NCc3nccnc3N(C)S(C)(=O)=O)n2)cc1 [defactinib]
Procedure, shortened: as §1

rucaparib = compound: CNCc1ccc(-c2[nH]c3cc(F)cc4c3c2CCNC4=O)cc1 [rucaparib]
Procedure, shortened: as §1

[9] = compound: CNc1nc(-c2ccc3c(N)n[nH]c3c2)cc(N2C[C@@H](C(=O)NC3CCCCC3)CC[C@H]2C)n1
Procedure, shortened: as §1

encorafenib = compound: COC(=O)N[C@@H](C)CNc1nccc(-c2cn(C(C)C)nc2-c2cc(Cl)cc(NS(C)(=O)=O)c2F)n1 [encorafenib]
Procedure, shortened: as §1

[10] = compound: COC(=O)[C@H](CCSC)NC(=O)C1=C(C=C(C=C1)NC[C@H](CS)N)C2=CC=CC=C2
Procedure, shortened: as §1

UniProt Q7Z2Z2, sequence (Q7Z2Z2 whole entry, looked up): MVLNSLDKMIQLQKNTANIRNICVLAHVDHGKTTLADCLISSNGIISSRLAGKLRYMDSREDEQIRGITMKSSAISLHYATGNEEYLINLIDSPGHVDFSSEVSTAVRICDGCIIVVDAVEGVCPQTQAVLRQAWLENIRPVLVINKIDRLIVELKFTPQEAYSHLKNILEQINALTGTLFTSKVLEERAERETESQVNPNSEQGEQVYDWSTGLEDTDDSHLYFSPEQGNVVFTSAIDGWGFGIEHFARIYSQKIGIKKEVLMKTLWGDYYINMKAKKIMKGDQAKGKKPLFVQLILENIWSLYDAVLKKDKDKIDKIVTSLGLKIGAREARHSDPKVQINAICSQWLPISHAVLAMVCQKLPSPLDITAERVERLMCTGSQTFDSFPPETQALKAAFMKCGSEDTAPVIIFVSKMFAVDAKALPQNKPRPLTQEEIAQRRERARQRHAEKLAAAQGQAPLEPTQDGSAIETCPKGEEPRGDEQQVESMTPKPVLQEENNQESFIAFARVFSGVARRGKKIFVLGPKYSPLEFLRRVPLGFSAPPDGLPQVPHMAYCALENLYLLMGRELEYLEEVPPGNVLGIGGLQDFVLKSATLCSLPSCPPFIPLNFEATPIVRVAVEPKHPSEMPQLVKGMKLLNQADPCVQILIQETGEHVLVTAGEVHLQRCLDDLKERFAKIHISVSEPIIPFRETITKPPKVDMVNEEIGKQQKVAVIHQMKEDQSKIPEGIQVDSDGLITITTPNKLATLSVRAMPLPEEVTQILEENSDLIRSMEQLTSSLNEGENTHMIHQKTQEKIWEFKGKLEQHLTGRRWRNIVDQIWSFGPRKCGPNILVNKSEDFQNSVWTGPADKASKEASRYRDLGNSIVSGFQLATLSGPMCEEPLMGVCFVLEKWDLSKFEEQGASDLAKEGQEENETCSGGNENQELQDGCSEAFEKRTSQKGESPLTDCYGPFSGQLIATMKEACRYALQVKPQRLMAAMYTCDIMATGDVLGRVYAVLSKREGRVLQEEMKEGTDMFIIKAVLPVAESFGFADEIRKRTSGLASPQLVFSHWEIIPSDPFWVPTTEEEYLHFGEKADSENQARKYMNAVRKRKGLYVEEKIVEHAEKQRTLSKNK
UniProt Q9NX74, sequence (Q9NX74 whole entry, looked up): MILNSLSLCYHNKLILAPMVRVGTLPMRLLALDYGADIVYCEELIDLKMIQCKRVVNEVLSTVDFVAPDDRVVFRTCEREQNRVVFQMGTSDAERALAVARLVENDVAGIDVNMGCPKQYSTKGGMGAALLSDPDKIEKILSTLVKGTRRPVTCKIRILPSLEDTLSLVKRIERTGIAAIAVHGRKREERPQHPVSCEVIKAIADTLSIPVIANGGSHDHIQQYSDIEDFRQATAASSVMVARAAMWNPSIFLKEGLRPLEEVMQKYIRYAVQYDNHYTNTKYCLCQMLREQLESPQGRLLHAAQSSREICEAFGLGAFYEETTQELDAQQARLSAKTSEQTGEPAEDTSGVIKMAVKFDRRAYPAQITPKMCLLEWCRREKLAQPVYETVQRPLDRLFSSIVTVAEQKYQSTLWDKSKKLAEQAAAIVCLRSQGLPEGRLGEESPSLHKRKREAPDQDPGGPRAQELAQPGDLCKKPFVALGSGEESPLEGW
UniProt Q96EV8, sequence (Q96EV8 whole entry, looked up): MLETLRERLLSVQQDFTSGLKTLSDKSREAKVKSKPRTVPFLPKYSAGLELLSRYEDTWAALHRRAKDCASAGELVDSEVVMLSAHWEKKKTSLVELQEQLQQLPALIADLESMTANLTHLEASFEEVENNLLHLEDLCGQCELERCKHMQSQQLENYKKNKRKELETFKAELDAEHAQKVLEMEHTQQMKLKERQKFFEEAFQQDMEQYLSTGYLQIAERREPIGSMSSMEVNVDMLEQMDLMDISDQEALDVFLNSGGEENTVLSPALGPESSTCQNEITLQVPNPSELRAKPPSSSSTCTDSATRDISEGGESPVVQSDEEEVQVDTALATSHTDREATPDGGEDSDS
UniProt Q9NZN4, sequence (Q9NZN4 whole entry, looked up): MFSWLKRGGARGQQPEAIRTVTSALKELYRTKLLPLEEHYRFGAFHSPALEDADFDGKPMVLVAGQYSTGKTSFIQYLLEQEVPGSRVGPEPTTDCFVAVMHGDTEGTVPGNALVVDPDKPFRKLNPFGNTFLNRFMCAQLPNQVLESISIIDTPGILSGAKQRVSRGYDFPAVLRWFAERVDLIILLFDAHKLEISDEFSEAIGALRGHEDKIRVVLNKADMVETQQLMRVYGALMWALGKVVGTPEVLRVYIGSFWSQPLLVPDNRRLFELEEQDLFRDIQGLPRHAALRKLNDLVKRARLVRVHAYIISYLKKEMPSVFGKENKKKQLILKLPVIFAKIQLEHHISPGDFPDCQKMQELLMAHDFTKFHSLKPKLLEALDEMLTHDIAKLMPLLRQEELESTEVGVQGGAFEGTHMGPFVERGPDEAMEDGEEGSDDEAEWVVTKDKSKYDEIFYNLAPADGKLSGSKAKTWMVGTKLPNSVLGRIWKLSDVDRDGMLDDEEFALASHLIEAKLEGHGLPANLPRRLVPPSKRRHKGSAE
UniProt Q96F86, sequence (Q96F86 whole entry, looked up): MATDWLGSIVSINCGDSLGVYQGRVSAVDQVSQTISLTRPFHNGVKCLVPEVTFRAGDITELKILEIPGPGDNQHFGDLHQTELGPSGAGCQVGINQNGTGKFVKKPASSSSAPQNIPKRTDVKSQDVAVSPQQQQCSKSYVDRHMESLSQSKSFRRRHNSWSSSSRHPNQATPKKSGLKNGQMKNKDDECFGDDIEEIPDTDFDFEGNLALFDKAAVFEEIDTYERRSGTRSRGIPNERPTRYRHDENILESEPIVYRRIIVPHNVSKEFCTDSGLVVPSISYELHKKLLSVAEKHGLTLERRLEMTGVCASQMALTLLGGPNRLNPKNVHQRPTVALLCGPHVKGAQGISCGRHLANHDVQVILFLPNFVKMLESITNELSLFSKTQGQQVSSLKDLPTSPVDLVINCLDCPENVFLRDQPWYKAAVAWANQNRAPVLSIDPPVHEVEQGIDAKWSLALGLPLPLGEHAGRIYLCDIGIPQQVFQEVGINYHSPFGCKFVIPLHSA
UniProt Q8NBA8, sequence (Q8NBA8 whole entry, looked up): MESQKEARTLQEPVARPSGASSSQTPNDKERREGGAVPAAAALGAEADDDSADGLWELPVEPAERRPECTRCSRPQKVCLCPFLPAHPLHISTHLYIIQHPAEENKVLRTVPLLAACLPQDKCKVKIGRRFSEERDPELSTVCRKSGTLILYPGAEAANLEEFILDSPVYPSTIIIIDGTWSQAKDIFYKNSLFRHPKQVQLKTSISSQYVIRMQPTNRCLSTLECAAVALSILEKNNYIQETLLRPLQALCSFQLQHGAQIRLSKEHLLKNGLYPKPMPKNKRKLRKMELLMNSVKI
UniProt Q9NYP7, sequence (Q9NYP7 whole entry, looked up): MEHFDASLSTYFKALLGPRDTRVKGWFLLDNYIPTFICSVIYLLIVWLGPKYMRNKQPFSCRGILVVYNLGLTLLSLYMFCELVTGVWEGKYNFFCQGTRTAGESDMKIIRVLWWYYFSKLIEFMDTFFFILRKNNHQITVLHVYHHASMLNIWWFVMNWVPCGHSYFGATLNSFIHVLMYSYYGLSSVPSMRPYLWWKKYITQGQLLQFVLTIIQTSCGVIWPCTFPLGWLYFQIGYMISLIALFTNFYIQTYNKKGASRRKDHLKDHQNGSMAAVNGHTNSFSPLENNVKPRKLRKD
UniProt Q9H773, sequence (Q9H773 whole entry, looked up): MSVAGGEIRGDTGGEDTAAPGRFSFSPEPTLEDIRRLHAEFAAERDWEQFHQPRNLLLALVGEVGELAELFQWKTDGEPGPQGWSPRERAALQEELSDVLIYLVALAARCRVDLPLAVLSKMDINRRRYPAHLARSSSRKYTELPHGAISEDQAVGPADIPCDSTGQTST
UniProt Q9NV70, sequence (Q9NV70 whole entry, looked up): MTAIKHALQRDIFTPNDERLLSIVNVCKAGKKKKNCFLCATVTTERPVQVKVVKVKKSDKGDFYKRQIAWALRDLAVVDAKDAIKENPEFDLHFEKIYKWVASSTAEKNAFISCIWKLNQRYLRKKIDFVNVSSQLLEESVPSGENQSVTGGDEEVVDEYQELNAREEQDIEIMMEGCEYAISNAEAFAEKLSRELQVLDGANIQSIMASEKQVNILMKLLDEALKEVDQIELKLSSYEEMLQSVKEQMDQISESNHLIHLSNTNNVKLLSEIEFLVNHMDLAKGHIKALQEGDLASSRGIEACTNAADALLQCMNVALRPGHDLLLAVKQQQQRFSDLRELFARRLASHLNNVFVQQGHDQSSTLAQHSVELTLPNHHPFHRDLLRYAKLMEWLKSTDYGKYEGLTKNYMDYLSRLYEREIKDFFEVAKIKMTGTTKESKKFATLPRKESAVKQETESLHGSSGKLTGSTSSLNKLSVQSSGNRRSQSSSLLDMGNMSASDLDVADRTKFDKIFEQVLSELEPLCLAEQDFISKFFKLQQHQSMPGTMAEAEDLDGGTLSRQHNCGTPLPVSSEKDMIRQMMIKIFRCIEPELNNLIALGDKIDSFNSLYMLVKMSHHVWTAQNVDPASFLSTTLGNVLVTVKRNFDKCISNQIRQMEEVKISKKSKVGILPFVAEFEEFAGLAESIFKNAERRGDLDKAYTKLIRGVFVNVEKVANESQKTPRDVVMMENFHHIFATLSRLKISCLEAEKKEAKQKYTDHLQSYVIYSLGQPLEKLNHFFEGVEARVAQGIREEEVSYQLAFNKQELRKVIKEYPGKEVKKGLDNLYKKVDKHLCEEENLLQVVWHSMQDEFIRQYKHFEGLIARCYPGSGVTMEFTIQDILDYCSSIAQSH
UniProt Q8N128, sequence (Q8N128 whole entry, looked up): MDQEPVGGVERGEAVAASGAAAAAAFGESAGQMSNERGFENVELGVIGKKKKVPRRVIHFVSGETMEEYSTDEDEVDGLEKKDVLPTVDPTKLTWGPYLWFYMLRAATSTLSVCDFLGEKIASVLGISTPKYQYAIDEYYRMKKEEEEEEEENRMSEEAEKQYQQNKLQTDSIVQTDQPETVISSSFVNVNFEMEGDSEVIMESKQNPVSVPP

Target	log2 fold change [1]	log2 fold change (volasertib)	log2 fold change [2]	log2 fold change (epoxomicin)	log2 fold change [3]	log2 fold change [4]	log2 fold change [5]	log2 fold change (rosiglitazone)	log2 fold change [6]	log2 fold change [7]	log2 fold change (saracatinib)	log2 fold change (sotrastaurin)	log2 fold change (alvocidib)	log2 fold change (Tubastatin A)	log2 fold change [8]	log2 fold change (defactinib)	log2 fold change (rucaparib)	log2 fold change [9]	log2 fold change (encorafenib)	log2 fold change [10]
DUS2 (UniProt Q9NX74)	-0.052	-0.242	0.037	0.059	-0.059	-0.029	0.055	0.063	0.115	-0.02	0.112	-0.098	-0.041	0.041	-0.048	-0.093	0.042	-0.113	0.09	-0.02
DAB2 (UniProt P98082)	-0.204	-0.289 (active)	0.042	-0.004	-0.014	0.022	0.132	0.032	0.032	-0.111	-0.044	0.009	-0.084	0.139	0.031	-0.026	0.043	0.05	0.077	-0.13
EIF4A1 (UniProt P60842)	-0.106	-0.273 (active)	0.079	0.001	0.001	-0.052	0.047	0.06	-0.046	-0.126	-0.029	-0.138	-0.088	0.049	-0.03	-0.116	0	0.012	0.071	-0.05
EXOC1 (UniProt Q9NV70)	-0.219	-0.44	0.077	-0.012	-0.081	0.023	0.084	0.115	0.1	-0.319	0.013	-0.249	-0.04	0.038	-0.002	-0.074	0.172	0.066	0.06	-0.081
DHCR7 (UniProt Q9UBM7)	0.409	1.68 (active)	0.054	0.154	-0.044	0.522 (active)	0.085	0.032	-0.055	0.203	0.412	-0.033	-0.042	0.087	-0.181	-0.01	0.143	0.087	0.084	-0.048
DTWD2 (UniProt Q8NBA8)	-0.047	-0.048	0.057	-0.015	0.057	-0.018	-0.106	0.005	-0.066	0.035	-0.032	-0.228	0.059	-0.029	0.111	-0.022	0.05	0.04	0.002	-0.032
DDOST (UniProt P39656)	0.006	-0.102	-0.014	-0.014	0.015	0.052	-0.031	-0.007	0.019	0.089	-0.015	-0.03	0.013	0.021	0.008	0.042	-0.029	-0.005	0.059	-0.002
DNAJC7 (UniProt Q99615)	-0.079	-0.266 (active)	0.104	0.073	-0.014	-0.025	0.014	0.017	-0.052	-0.142	0.001	-0.05	-0.069	0.002	0.034	-0.072	-0.016	0.056	0.045	-0.003
DTNBP1 (UniProt Q96EV8)	-0.017	0.009	-0.002	0.048	0.026	-0.086	-0.009	0.016	-0.028	0.01	-0.072	0.026	-0.041	0.023	0	-0.054	-0.015	0.005	0.014	0.054
FAM177A1 isoform 2 (UniProt Q8N128)	-0.039	-0.108	0.006	0.045	-0.001	0.045	-0.012	0.012	-0.023	-0.259 (active)	0.092	-0.021	-0.011	0.045	-0.094	-0.054	0.001	-0.042	-0.029	-0.065
DCTPP1 (UniProt Q9H773)	0.007	-0.016	-0.059	0.062	-0.012	-0.032	-0.012	0.012	-0.048	0.201	0.012	0.031	-0.033	0.031	-0.075	-0.008	-0.011	-0.022	-0.072	0.002
ELOVL5 isoform 2 (UniProt Q9NYP7)	-0.227	-0.164	0.026	-0.034	0.049	-0.206	0.021	0.122	-0.044	-0.691 (active)	-0.037	-0.084	-0.021	-0.085	-0.032	-0.016	-0.026	-0.135	0.132	-0.048
EHD2 (UniProt Q9NZN4)	-0.073	-0.243 (active)	0.027	0.023	-0.029	-0.085	0.007	0.039	-0.045	-0.002	0.016	0.017	-0.017	0.048	-0.031	-0.12	-0.019	-0.053	0.046	-0.061
EFL1 (UniProt Q7Z2Z2)	-0.024	-0.245 (active)	0.014	0.008	-0.008	-0.006	0.025	0.019	-0.037	-0.091	-0.036	-0.004	-0.038	-0.007	-0.014	-0.022	0.015	0.019	0.033	-0.014
EDC3 (UniProt Q96F86)	-0.006	-0.192	0.057	0.003	-0.03	-0.031	0.058	0.067	0.094	-0.251	-0.041	-0.304	-0.021	0.053	-0.021	-0.04	0.015	-0.237	0.048	0.005
DCAF10 (UniProt Q5QP82)	-0.003	0.029	-0.038	-0.102	-0.049	-0.018	-0.043	-0.015	-0.026	0.022	0.09	0.021	-0.011	-0.094	-0.018	-0.009	-0.083	0.007	0.052	0

— the supplement of paper PMC10849652
